# Shown are actives, neighbours in structure and some others; about 4.6% of the full set was active somewhere.
# tim10-1 inh: growth inhibitors of tim10-1 mutant yeast. S. cerevisiae tim10-1 ts strain growth, BacTiter-Glo, 24 h. inhibition, % at 20 µM. 330,000 compounds, 2.2% hits;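 active = inhibition of at least 40%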;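 note: mutant grown at 25 °C; 0% = DMSO wells with yeast and 100% = wells holding no yeast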
# TIM10 inh: growth inhibitors of TIM10 yeast strain | 330,000 compounds, 1.4% hits | inhibition, % at 10 µM | S. cerevisiae TIM10 strain growth, BacTiter-Glo luminescence, 24 h | AID 463195;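 active = inhibition of 40% or more at the single tested concentration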;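 note: wild-type TIM10 isogenic control strain grown at permissive 25 °C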
# tim23-1 inh: tim23-1 yeast growth inhibition. 330,000 compounds, 1.3% hits. AID 463212. S. cerevisiae tim23-1 growth, BacTiter-Glo luminescence, 24 h. inhibition, % at 20 µM;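 active = growth inhibition of the mutant yeast at or above 50%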;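 note: temperature-sensitive mutant grown at 25 °C; plate controls were DMSO-treated mutant yeast for no effect and medium wells lacking yeast for full effect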
# PfHsp90 set2: reduces growth (ATP signal) of yeast expressing P. falciparum Hsp90. S. cerevisiae expressing PfHsp90, BacTiter-Glo ATP, 48 h; yeast lacking PDR1 and PDR3 efflux regulators. inhibition, % at 9.4 µM. 310,000 compounds, 0.32% hits. AID 504621;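 active = every replicate shows inhibition above about 80%, whatever the replicate mean, limit read from the data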;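 note: 0% = DMSO neutral controls and 100% = 20 µM radicicol positive controls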
# SKKanGAS inh: blocks kanamycin growth of S. pyogenes SKKanGAS strain. BacTiter-Glo, 6 h. inhibition, % at 7.5 µM. 300,000 compounds, 1.3% hits. AID 1662;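 active = mean replicate score, as percent of positive control median, at least 50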;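 note: strain carries kanamycin resistance gene driven by streptokinase promoter and grows in 40 µg/ml kanamycin; loss of luminescence reflects streptokinase promoter inhibition or plain growth inhibition; 0% = median of DMSO wells and 100% = positive control at its reference dose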
# NALP3 yeast inh: blocks the NALP3 inflammasome reconstituted in yeast. Yeast reconstituted NLRP3/ASC/caspase-1, beta-gal luminescence, 24 h. inhibition, % at 10 µM. 330,000 compounds, 0.39% hits;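 active = inhibition of 50% or more; inactive = inhibition below 50%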;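 note: plate controls were induced DMSO wells for no effect and uninduced yeast grown without galactose for full effect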
# TIM10 conf: confirmation of TIM10 yeast growth inhibitors | inhibition, % at 10 µM | shares compounds with TIM10 inh | 4,600 compounds, 63% hits | S. cerevisiae tim10 strain growth, BacTiter-Glo luminescence, 24 h;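 active = inhibition of yeast growth at or above a set limit in either of two replicates at 10 µM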;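 note: this counterscreen used the strain with wild-type TIM10; 0% = yeast with DMSO and 100% = medium wells lacking yeast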
# Active calls of the source: *; nt = no result given.
SMILES,tim10-1 inh,TIM10 inh,tim23-1 inh,PfHsp90 set2,SKKanGAS inh,NALP3 yeast inh,TIM10 conf
Cc1ccc(C)c(-c2cc(C(=O)Nc3nccs3)c3ccccc3n2)c1,38.7,46.9*,45.4,20.9,20.1,-17.6,42.1*
Cc1occc1C(=O)N/N=C/C=C\c1ccccc1[N+](=O)[O-],6.3,3.2,8.9,-11.2,2.9,2.6,nt
Cc1ccc(C(=O)NC(=S)Nc2ccccc2C(F)(F)F)cc1,25.8,40.1*,27.8,-19.5,7.3,21.0,12.2
Cc1cc(C)cc(OCC(=O)OCC(=O)Nc2cc(C)nn2-c2ccccc2)c1,4.3,82.9*,-6.0,19.8,nt,12.2,3.7
O=C(Nc1ncc2c(n1)-c1ccccc1OC2)c1ccc(F)cc1,33.1,23.9,39.5,nt,-5.5,8.9,nt
C=CCn1c(SCc2cccc(C#N)c2)nnc1-c1ccccc1O,19.5,7.6,34.3,5.0,-2.9,-6.2,nt
Cc1cc(N=Cc2c(O)n(-c3ccc4c(c3)OCO4)c(=O)c3ccccc23)ccn1,26.5,53.2*,24.8,54.3,-1.7,18.9,36.5*
COc1ccccc1N1CCN(C(=O)c2ccc3nc(-c4ccco4)c(-c4ccco4)nc3c2)CC1,25.8,41.4*,20.2,nt,25.5,21.2,14.9
Cc1cc(C(=O)COC(=O)CC2Sc3ccccc3NC2=O)c(C)n1-c1ccccc1 (stereo unspecified),36.2,57.4*,25.7,-7.6,4.3,3.8,32.0*
Cc1cc(NC(=O)COC(=O)C2CC(=O)N(c3cccc(Cl)c3)C2)no1 (stereo unspecified),17.5,0.7,19.6,-10.2,-10.5,-8.2,nt
CCOC(=O)c1c2ccccc2[n+]([O-])n1CCO,-4.3,-8.1,1.5,6.4,-4.6,6.9,nt
COc1ccc(N(C(=O)c2ccco2)S(=O)(=O)c2ccc(F)cc2)cc1,37.9,42.5*,-1.0,-7.0,0.7,-10.0,17.0
CN1C(=O)[C@H]2[C@@H](/C=C/c3ccccc3)N3C(=O)CN(Cc4ccc(-c5ccccc5)cc4)C(=O)[C@@]3(Cc3ccccc3)[C@H]2C1=O,18.1,11.7,15.9,4.6,12.9,8.4,nt
CC(C)COP(=O)(OCC(C)C)C(Nc1ccccc1)c1ccccc1 (stereo unspecified),31.6,40.8*,38.2,-27.2,7.2,-6.3,34.1*
Cc1ccc(C(=O)Nc2ccc3c(c2)nc2n3CCSC2)cc1,25.8,63.2*,41.8,-0.4,-1.8,18.8,65.1*
CN1C(C)(C)CC(=NOC(=O)c2ccccc2)CC1(C)C,11.9,-8.9,-0.7,nt,-4.3,5.6,nt
CN(CC1COc2ccccc2O1)C(=S)Nc1ccccc1F (stereo unspecified),27.5,41.1*,42.7,11.7,0.9,31.5,25.9
Cc1cccc(/C=C2\CCC(=C3SCCCS3)C2=O)c1,34.1,44.4*,49.2,20.0,13.5,36.0,66.2*
CC(=O)Nc1cccc(NC(=O)CSc2nc(=O)n(Cc3ccccn3)c3c2CCC3)c1,7.9,96.7*,7.6,nt,-5.7,11.6,3.8
Clc1cccc(Cl)c1CSc1cc2c(nn1)-c1ccccc1CC2,38.0,40.5*,25.9,5.6,29.8,2.4,-1.0
O=C(c1ccc(Cl)cc1)C1CCN(Cc2ccccc2)CC1,7.6,0.4,1.5,1.9,-3.1,8.9,nt
Cn1c(SCC(=O)NC2CCS(=O)(=O)C2)nnc1-c1ccco1 (stereo unspecified),19.2,7.7,7.9,-0.8,nt,19.0,nt
Fc1ccccc1NC(=S)NN(Cc1ccccc1)c1ccccc1,32.7,43.6*,41.7,-43.6,-1.1,6.0,37.5*
O=C(NC(=S)Nc1cccc2cc(O)ccc12)c1ccco1,28.7,3.1,22.5,-11.7,-3.4,2.0,nt
CC(C)Cn1c(SCC(=O)Nc2cccnc2Cl)nnc1-c1ccco1,9.8,3.4,21.8,13.4,nt,22.5,nt
SMILES,tim10-1 inh,TIM10 inh,tim23-1 inh,PfHsp90 set2,SKKanGAS inh,NALP3 yeast inh,TIM10 conf
Cc1cc(F)ccc1NCc1cc2c(cc1[N+](=O)[O-])OCO2,29.4,45.1*,34.2,66.1,9.5,4.8,40.7*
Oc1ccc(-c2c(-c3ccsc3)sc3ccccc23)cc1,30.1,48.3*,40.8,107.0*,108.0*,8.3,61.4*
CCOc1ccc(-n2c(SCC(=O)Nc3ccc4c(c3)OCO4)nc3ccccc3c2=O)cc1,28.3,24.1,21.7,5.3,-17.2,0.5,nt
CCOC(=O)Oc1ccc2c(=O)c(Oc3cc(C)cc(C)c3)coc2c1,39.1,43.8*,44.0,20.1,-0.2,-10.4,28.6
O=C(OCC#CCSc1nnc(-c2ccc([N+](=O)[O-])cc2)o1)c1cccs1,36.2,41.3*,22.4,-2.8,3.1,14.9,33.5*
Cc1nc2ccc(NC(=O)c3ccc([N+](=O)[O-])cc3[N+](=O)[O-])cc2s1,38.5,42.0*,39.5,-12.9,4.6,4.9,28.4
COc1ccc2nc(NC(=O)c3cc(C)oc3C)sc2c1,29.7,28.2,33.7,41.8,9.9,9.2,nt
O=C(Nc1ccc2nc(-c3cccs3)[nH]c2c1)c1cccs1,8.9,51.8*,36.0,-4.5,0.3,-5.9,33.2*
Cn1nc(C(=O)NCc2ccccc2)c2c1-c1ccccc1S(=O)(=O)C2,16.3,7.2,16.4,14.8,0.7,-7.8,nt
CCCn1cc(NC(=O)c2cc(-c3ccccc3)on2)cn1,28.0,42.8*,41.3,1.3,-11.6,47.2,41.5*
N#Cc1ccccc1Sc1ccccc1C(=O)Nc1ccc2ccccc2c1,26.1,26.9,17.5,-48.2,-3.0,8.6,nt
Cc1cccc(C(=O)NNC(=O)c2ccccc2C)c1,10.8,-7.3,-1.8,-6.1,4.8,13.8,nt
CCOC(=O)c1sc(=NC(=O)c2cccs2)n(C)c1C,0.9,58.7*,42.8,nt,-1.1,49.3,46.4*
Cc1ccc(N=Cc2c(O)n(-c3nccs3)c(=O)c3ccccc23)cc1,13.9,41.1*,-1.7,-12.3,-0.3,5.8,-8.2
CCCc1ccc(Oc2cn[nH]c2-c2ccc(O)c(C)c2O)cc1,-191.1,71.4*,-276.8,141.6*,88.5*,43.4,70.8*
Cc1cccc(CN2CCSc3sccc3C2=O)c1,10.4,-11.1,14.8,-4.0,5.1,37.7,nt
CCOC(=O)C1C(C(=O)OC)=C(c2ccc(OC)cc2)c2ccc(OC)cc2N1S(=O)(=O)C(F)(F)F (stereo unspecified),19.9,4.2,38.8,9.7,nt,nt,nt
COc1ccc(S(=O)(=O)n2c([N+](=O)[O-])cnc2C)c(C)c1C,-2.9,-7.1,10.4,-0.5,-0.1,20.2,nt
Brc1ccccc1OCCCOc1cccc2cccnc12,11.4,35.4,40.7,-19.8,41.3,18.6,nt
Cc1cc(C)nc(SCc2ccc(C(=O)N/N=C3\CC(C)CC(C)(C)C3)cc2)n1 (stereo unspecified),25.7,40.2*,30.4,-34.0,-13.9,5.9,4.3
O=C(Cc1ccccc1F)Nc1nc(-c2cccs2)cs1,15.5,47.3*,27.8,-8.3,25.1,4.6,-2.5
Cc1[nH]nc(N=CC2=C(O)CC(C)(C)CC2=O)c1-c1ccc(Cl)cc1,36.3,40.8*,21.2,-2.5,2.0,1.3,30.5*
Cc1ccc(C)c(N2CCN(c3ccncc3N)CC2)c1,1.3,17.4,-2.7,18.4,0.5,10.5,nt
